# A selection: hits, their analogues and other compounds. The true share with any hit is near 12%.
# m-calpain inh = calpain II (pig) inhibition; purified calpain II, fluorogenic peptide substrate, 30 min; 220,000 tested, 0.37% active; inhibition, % at 16 µM;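 active = inhibition above about 50%, limit read from the data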
# WT yeast gro inh = growth inhibition of WT yeast, mitochondrial fusion screen. mitochondrial fusion phenotypic screen, WT strain. inhibition, % at 10 µM. 190,000 tested, 2.1% active. AID 1362; in the data active = inhibition above about 58%; tested in S. cerevisiae
# Lmaj promast = reduces viability of Leishmania major promastigotes. resazurin fluorescence viability. inhibition, % at 10 µM. 200,000 tested, 9% active; in the data active = inhibition above about 50%;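 also: promastigotes grown with compound for 44 hours at 28 °C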
# KCC2 mod = modulators of human KCC2 chloride dependent transport. Q9H2X9. KCC2 cells, thallium flux FluoZin-2 fluorescence. B-score of Tl+ flux slope (higher = more flux/activation; lower = inhibition) at 10 µM. 190,000 tested, 2.2% active. AID 1456;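 active = thallium flux slope and its plate-corrected score both differing from the plate sample mean at a set confidence after two filtering rounds, in either direction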;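 also: slope of fluorescence scaled to starting intensity during 10 to 20 s after thallium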
# ROMK mod = modulators of human ROMK potassium channel; P48048; Tet-inducible ROMK, thallium flux fluorescence; actives lie on both sides; B-score at 10 µM; 130,000 tested, 2% active; AID 1918;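 active = signal ratio slope over the read window, or its plate-corrected B-score, at least 3 SD from the plate mean, either direction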;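 also: B-score of the F/F0 ratio slope over 7 to 12 s after thallium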
# ROMK retest = confirmation of human ROMK potassium channel modulators; shares compounds with ROMK mod; ROMK thallium flux, fluorescence ratio; active compounds read low; normalized thallium flux (F/F0 slope) at 10 µM; 3,000 tested, 54% active; AID 1917;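 active = Flux at 10 µM at least 3 SD below or above vehicle control mean in one or both replicates; inconclusive = no clear call, values can overlap the other calls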
# Active calls of the source: *; i = inactive; ? = inconclusive; . = not tested or not shown.
SMILES,m-calpain inh,WT yeast gro inh,Lmaj promast,KCC2 mod,ROMK mod,ROMK retest
Cc1nc2ccccc2c(=O)n1/N=C/c1ccc2ccccc2c1O,16.9,.,.,0.0763,.,0.0762
O=C(c1ccc([N+](=O)[O-])cc1)N1C=CC(C(F)(F)F)=NCC1,14.6,-4.0,-3.2,0.246,0.0571,.
Fc1ccc(COc2ccc(/C=N/n3cnnc3)cc2)cc1,5.9,4.0,7.2,-2,0.0598,.
O=S(=O)(c1ccccc1)c1nc(-c2ccco2)oc1N1CCCCCC1,22.6,34.5,9.4,-0.657,-2.76*,0.0716
Cc1ccccc1N1C(=S)NC2c3ccccc3OC1(C)C2C(=O)N(C)C (centres undefined),-13.3,4.7,0.5,0.299,-6.84*,0.0553*
CC(C)(C)NCC(O)COc1ccccc1C(C)(C)C (centres undefined),-60.9,0.1,8.4,0.0773,-3.77*,0.0784
ClC(Cl)(c1nnnn1-c1ccccc1)c1nnnn1-c1ccccc1,-3.9,87.6*,49.9,-1.22,-2.82*,0.06*
CCc1cccc(NC(=O)c2cc(OC)c(OC)c(OC)c2)c1,-0.4,10.5,11.0,.,1.35*,0.0772
CC1CN(C(=O)c2ccccc2)c2ccccc2NC1=O (centres undefined),13.3,-1.3,-0.1,0.292,-1.45*,0.0781
CCN1C(=O)c2cccc3c(S(=O)(=O)Nc4ccncc4)ccc1c23,i,0.6,-3.3,0.582,2.3*,0.0764
Cc1cc(C(=O)C(=O)O)c(C)n1-c1ccc(Cl)cc1,3.2,1.4,0.3,0.956,0.0104,.
O=C1c2ccccc2C(=O)C12OC2c1ccc(Cl)cc1 (centres undefined),11.4,-16.8,1.4,0.588,0.76,.
O=C(Nc1ccc(Cl)cc1)OCc1cn(-c2ccccc2)nn1,32.6,18.9,-4.8,-0.398,0.277,?
O=C(NCc1cccnc1)/C(=C/c1ccc(-c2cccc(Cl)c2)o1)S(=O)(=O)c1ccccc1,-106.3,-17.2,100.4*,0.0207,-5.31*,0.0512*
COc1ccc(/C=N/NC(=O)c2cc(C(C)(C)C)[nH]n2)cc1COc1ccc(F)cc1F,-122.1,-0.2,19.4,-0.409,-11.2*,0.0826
CCS(=O)(=O)c1nc(S(=O)(=O)c2ccc(Cl)cc2)c(NCCOC)s1,7.9,1.7,2.7,0.00688,1.29,.
COc1ccc(N/C(N)=N/c2nc(CSc3nnc(C)s3)cc(=O)[nH]2)cc1,-34.1,-7.1,-0.5,-0.272,3.92*,0.0788
O=c1oc2ccccc2n1Cn1c(=O)oc2ccccc21,-20.2,-10.4,4.9,.,2.09,.
COc1ccc(N2CCN(c3c(S(=O)(=O)c4ccccc4)cnc4ccc(OC)cc34)CC2)cc1,0.7,76.0*,60.9*,-0.704,.,?
CC(NC(=O)CC12CC3CC(CC(C3)C1)C2)C(=O)O (centres undefined),6.1,-7.8,-4.8,-0.53,2.12*,0.0909
Cc1onc(-c2c(F)cccc2Cl)c1C(=O)N1CCN(S(C)(=O)=O)CC1,17.4,-19.0,-7.3,.,0.0766,.
CC(=O)c1ccc(-c2ccc(C(=O)N3CCCc4ccccc43)o2)cc1,27.9,43.7,5.2,-3,-3.54*,0.057*
CCOc1ccc(N=c2cc(-c3ccc(OC)cc3)oc3ccccc23)cc1,37.0,73.0,29.7,0.307,.,.
O=C(NCc1ccccc1)c1ccc(=O)[nH]n1,-7.2,11.1,-7.8,2.25,0.553,0.0767
COC(=O)c1cnn(-c2ccccc2)c1C(OC)OC,29.2,.,.,0.318,.,0.0751
SMILES,m-calpain inh,WT yeast gro inh,Lmaj promast,KCC2 mod,ROMK mod,ROMK retest
CCOC(=O)Cn1c(=N)n(CCOc2ccc3ccccc3c2)c2ccccc21,-16.9,16.8,15.1,.,-4.17*,0.0561*
O=C(O)c1cccc(-c2ccc(/C=c3/sc4nc5ccccc5n4c3=O)o2)c1,7.1,.,.,-0.0356,.,0.0401*
Cc1snc(S(=O)(=O)/C(C#N)=N/Nc2ccc(C(F)(F)F)cc2)c1C#N,16.5,-2.5,-4.7,0.00758,3.82*,0.102*
CCOC(=O)C1(CC2CC2)CCN(S(=O)(=O)C[C@]23CC[C@H](CC2=O)C3(C)C)CC1,38.4,9.1,5.8,-1.13,.,.
Cc1c(NC(=O)/C(C#N)=C/c2ccc(-c3ccc(Cl)cc3)o2)c(=O)n(-c2ccccc2)n1C,30.9,16.8,8.9,-3,-2.61*,0.0801
COc1ccc(Nc2nc(N)nc(CSC(=S)N3CCCCC3C)n2)cc1 (centres undefined),-14.6,.,.,-1.76,.,.
COc1ccc(C(=O)C(CCC(CNC(C)(C)C)C(=O)c2ccc(OC)cc2)CNC(C)(C)C)cc1 (centres undefined),10.7,12.8,100.4*,0.142,.,0.066*
C/C(CC(=O)NCc1ccco1)=N\NC(=O)COc1ccc(Cl)cc1Cl,7.2,-7.7,-6.2,-1.19,3.57*,0.0921
Cc1ccc(Nc2nc3ccccc3nc2-n2nc(C)cc2C)cc1,-18.3,-7.9,-5.8,-0.0359,.,.
CC(=O)Oc1ccc2c(c1)O/C(=C\c1ccncc1)C2=O,1.8,.,.,i,.,.
CC1(C)CC(/C=C/c2ccccc2)=Nc2ccccc2N1,7.2,.,.,-0.195,.,0.036*
O=C(c1ccc(F)cc1)N1CCN2C(=O)c3ccccc3C12c1ccc(Cl)cc1 (centres undefined),38.1,28.4,46.5,-0.312,-0.88,.
O=C1CC(/C=C/c2ccc(Cl)cc2)=Nc2ccccc2N1,29.3,-11.2,80.9*,-0.218,-3.39*,0.0588*
COCCN1CCn2c(nc3cc(NC(=O)c4cccs4)ccc32)C1,-47.0,13.4,2.4,.,.,.
CC(C)(C)NC(=O)CN(C(=O)CSc1nnc(COc2ccccc2)o1)c1cccc(F)c1,14.4,4.2,12.0,-2.67,-2.66*,?
COc1ccc(-c2nnc(-c3ccc(N(C)C)cc3)o2)cc1,-192.9,8.0,-8.6,0.0275,.,.
O=C(/C=C\c1ccco1)Oc1cccc2cccnc12,-13.0,11.0,97.3*,-0.725,-21.9*,0.0857
O=C(NCC1CCCO1)C(c1ccc(F)cc1)N(Cc1ccc2c(c1)OCO2)C(=O)c1ccc(CN2CCOCC2)o1 (centres undefined),-3.8,-0.3,-1.8,.,0.00416,.
N=C1SC(CC(=O)Nc2ccccc2[N+](=O)[O-])C(=O)N1c1ccccc1 (centres undefined),11.3,.,.,-2.45,.,.
CC(C)NC(=O)CN(C)S(=O)(=O)c1ccc(F)cc1,15.2,3.2,-7.7,0.235,0.0668,.
Cc1ccc(CN2CCN(/N=C/c3ccc(C(=O)O)cc3)CC2)c(C)c1,-11.9,-1.1,5.8,0.798,-0.097,.
N#CC(c1ccccc1)N(CCCCl)C(=O)c1ccc(Br)cc1 (centres undefined),8.5,18.8,15.0,0.0255,-2.25,.
COc1ccc2oc(=O)c(-c3nc(C)cs3)cc2c1,-134.1,3.6,-3.6,-0.132,-5.14*,0.0723
O=C1CC(N2CCN(c3ccccc3)CC2)C(=O)N1c1ccc2c(c1)OCO2 (centres undefined),-14.4,-1.1,-9.2,0.556,0.0154,.
Cn1cnc([N+](=O)[O-])c1S(=O)(=O)c1ccc(Cl)cc1,-3.9,3.1,26.8,-0.919,-4.81*,0.0593*

# Bioassay records: PubChem BioAssay, several laboratories
